Test results: PubChem BioAssay (EPA / NIEHS)
Several values for one entry are separate records, joined by “and”; a condition that tells them apart may be missing. Equal entries are not always repeated. Where a structure was tested more than once in an assay, its records may differ in their call. Activity calls are given as the source filed them. Rule for the calls: active = hit-call score of the fitted dose curve at least 0.9, where 1 is the maximum; inactive = score below 0.9.

The molecules below were run on TIMP metallopeptidase inhibitor 2 (TIMP2), TIMP2 (gene 7077) (assay: BSK_KF3CT_TIMP2: BioMAP Diversity Plus: KF3CT Assay for TIMP metallopeptidase inhibitor 2 (TIMP2) Biomarker Activity (AID 2283071)). Settings: primary human keratinocytes with fibroblasts; actives raise or lower the signal.
Method in brief: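 Co-culture of human primary keratinocytes and foreskin fibroblasts, measured 24 h after chemical dosing. TIMP-2 quantified by ELISA and fitted in both directions relative to DMSO. Cytotoxicity checked in parallel cultures by SRB total-protein staining.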

Compound | AC50 | outcome
Nc1ccc(-c2ccc(N)c(N)c2)cc1N | 20 µM (active) | 
O=c1[nH]c(Cl)c(Cl)cc1Cl |  | inactive
O=C(O)CCCc1ccc(N(CCCl)CCCl)cc1 | 30.6 µM (active) and 32.6 µM (active) | 
COC(C)(C)CCC[C@H](C)C/C=C/C(C)=C/C(=O)OC(C)C | 9.64 µM (active) | 
O=P1(NCCCl)OCCCN1CCCl (configuration not stated) |  | inactive
O=S(=O)(c1ccccc1)c1ccccc1 |  | inactive
Clc1ccc(-c2ccccc2)cc1 |  | inactive
Oc1cc(Cl)ccc1Cl |  | inactive

These molecules were tested on Transforming growth factor beta 1 (TGFb1), TGFB1 (gene 7040) (assay: BSK_KF3CT_TGFb1: BioMAP Diversity Plus: KF3CT Assay for Transforming growth factor beta 1 (TGFb1) Biomarker Activity (AID 2283072)). Settings: primary human keratinocytes with fibroblasts; actives raise or lower the signal.
Method in brief: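 Human keratinocyte/foreskin fibroblast co-culture; TGF-b1 measured by ELISA 24 h after dosing, fitted bidirectionally versus DMSO. Cytotoxicity checked in parallel cultures by total protein (SRB staining, 560 nm).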

Compound | AC50 | outcome
Nc1ccc(-c2ccc(N)c(N)c2)cc1N | 26.6 µM (active) | 
O=c1[nH]c(Cl)c(Cl)cc1Cl |  | inactive
O=C(O)CCCc1ccc(N(CCCl)CCCl)cc1 | 29.8 µM (active) | inactive
COC(C)(C)CCC[C@H](C)C/C=C/C(C)=C/C(=O)OC(C)C | 15.3 µM (active) | 
O=P1(NCCCl)OCCCN1CCCl (configuration not stated) |  | inactive
O=S(=O)(c1ccccc1)c1ccccc1 |  | inactive
Clc1ccc(-c2ccccc2)cc1 |  | inactive
Oc1cc(Cl)ccc1Cl |  | inactive
